In test [1] the target is Cytochrome P450 2C9 (Homo sapiens) (UniProt P11712). The experiment in a line: Cytochrome P450 family 2 subfamily C member 9 (CYP2C9) small molecule antagonists: luciferase biochemical (cell-free) qHTS assay (AID 1645842). Also: nearly all actives have a fitted effect of over 55% in size. Also: potency is read from the fitted curve at half-maximal effect. Summed up: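 Luminescence, after 20 min with luciferin detection reagent, reflected CYP2C9 turnover during a 1 h NADPH-driven reaction at 37C. Enzyme-substrate mix contained 0.4% bovine serum albumin and was preincubated with compound 10 min at room temperature.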
For orientation: qHTS replaces the single test concentration by a dilution series.

Test [2] is described as follows: Stat Signaling Pathway (AID 446; active = well fitted curve in either direction with a large enough effect, not every such curve was filed as active;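 also: ME-180 cervical cancer cells given 40 pM IL-6 alongside compound; SIE-controlled beta-lactamase reporter measured as 460/530 nm FRET emission ratio; % is scaled to controls: 0 for no effect and ±100 for the full control effect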). Summed up: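 ME-180 SIE-bla cells; overnight plating; cpd + IL-6 40 pM, 5 h, 37 C; LiveBLAzer 2.5 h RT; 460/530 nm emission ratio. Normalized to 300 pM IL-6 and 125 nM JAK inhibitor controls.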
Test [3] concerns the target Glucocorticoid receptor (Homo sapiens) (UniProt P04150). The experiment in a line: GR-GFP Redistribution (AID 450;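 active = compounds whose dose series gives a full or clear partial fitted curve of increased nuclear translocation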; also: potency is read from the fitted curve at half-maximal effect). The following applies: U2OS GR-GFP nuclear translocation, laser cytometry, 2 h.
Test [4] addresses Luciferin 4-monooxygenase (Photinus pyralis) (UniProt P08659). The experiment in a line: Biochemical firefly luciferase enzyme assay for NPC (AID 624030; active = well fitted curve in the direction sought with a large enough effect; an effect the other way counts as inactive or inconclusive;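 also: purified P. pyralis luciferase at 10 nM with luciferin and ATP substrate; series mostly up to about 59 µM; 0% = DMSO and -100% = full luciferase inhibition by PTC124 control; nearly all actives have a fitted effect of over 70% in size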). Summed up: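 Direct inhibition of firefly luciferase enzyme (10 nM final, 50 mM Tris Acetate) assessed by luminescence within 5 minutes. Percent activity scaled between DMSO and PTC124 positive control, with concentration-effect curves classified by fit quality and response.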

Test [5] concerns the target Cytochrome P450 2D6 (Homo sapiens) (UniProt P10635). The experiment in a line: Cytochrome P450 family 2 subfamily D member 6 (CYP2D6) small molecule antagonists: luciferase biochemical (cell-free) qHTS assay (AID 1645840). Also: nearly all actives have a fitted effect of over 55% in size. Also: potency is read from the fitted curve at half-maximal effect. Summed up:
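P450-Glo luminescent screen: recombinant CYP2D6 enzyme–proluciferin substrate mix preincubated with compound 10 min at room temperature, then NADPH regeneration added for 1 h at room temperature. Detection reagent added for 20 min; luciferin light read as relative luminescence units.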

The target of test [6] is Phospholipid hydroperoxide glutathione peroxidase GPX4 (Homo sapiens) (UniProt P36969). The experiment in a line: Primary qHTS Assay for Inhibitors of Recombinant Selenoprotein Glutathione Peroxidase 4 (GPX4) (AID 1845192; active = well fitted curve in the direction sought with a large enough effect; an effect the other way counts as inactive or inconclusive; also: series mostly up to about 50 µM; % is scaled to controls: 0 for no effect and ±100 for the full control effect; nearly all actives have a fitted effect of over 65% in size). In a few lines: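 NADPH consumption, followed by fluorescence at 340/450 nm between 0 and 15 min, reports GPX4 activity via coupled glutathione reductase (100 nM). Enzyme 200 nM was pre-exposed to compound 30 min; 0.5 mM cumene hydroperoxide and 1 mM GSH served as substrates.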

Test [7] can be described thus: qHTS drug screen for cell cycle checkpoint inhibitors in PARPi-resistant BRCA-mutant ovarian cancer cell lines. (AID 1963452; calls by dose curve). Particulars: PEO1/OlaR viability, CellTiter-Glo luminescence, 96 h, stronger effect = lower value. Summed up:
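PEO1, PEO4 and PEO1/OlaR ovarian cancer cells, 600 per well, exposed 96 h at 37C to a dilution series. Viability read by CellTiter-Glo luminescence, normalized to DMSO and empty wells; activity summarized as Z-AUC.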

Test [8] deals with Rap guanine nucleotide exchange factor 3 (Homo sapiens) (UniProt O95398). Kind of test: Confirmatory qHTS for antagonist of cAMP-regulated guanine nucleotide exchange factor 3 (EPAC1) (AID 1645880; active = well fitted curve in the direction sought with a large enough effect; an effect the other way counts as inactive or inconclusive; also: potency is read from the fitted curve at half-maximal effect; nearly all actives have a fitted effect of over 55% in size). In a few lines:
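Nucleotide exchange uses 100 nM EPAC1, 250 nM RAP1B-BODIPY-GDP and 50 uM GDP, with compounds in a concentration-titration series. After 5 min at room temperature, fluorescence (480 nm ex/540 nm em) is read every 5 min for 30 min. Data are normalized to control ATA and DMSO.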

Test [9] shares this target. Kind of test: Confirmatory qHTS for agonist of cAMP-regulated guanine nucleotide exchange factor 3 (EPAC1) (AID 1645881; active = well fitted curve in the direction sought with a large enough effect; an effect the other way counts as inactive or inconclusive;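 also: EPAC1 catalysed release of BODIPY-GDP from Rap1B seen as fluorescence loss; 100% = effect of cAMP agonist control; nearly all actives have a fitted effect of over 75% in size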).
For test [10], the target named is Rap guanine nucleotide exchange factor 4 (Homo sapiens) (UniProt Q8WZA2). Kind of test: Confirmatory qHTS for agonist of cAMP-regulated guanine nucleotide exchange factor 4 (EPAC2) (AID 1645884; active = well fitted curve in the direction sought with a large enough effect; an effect the other way counts as inactive or inconclusive;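 also: nucleotide exchange releases bodipy-GDP from Rap1 and this lowers its fluorescence; % is scaled to controls: 0 for no effect and ±100 for the full control effect; nearly all actives have a fitted effect of over 65% in size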).
For test [11] the target is unchanged. Kind of test: Confirmatory qHTS for antagonist of cAMP-regulated guanine nucleotide exchange factor 4 (EPAC2) (AID 1645885; active = well fitted curve in the direction sought with a large enough effect; an effect the other way counts as inactive or inconclusive; also: nearly all actives have a fitted effect of over 25% in size).
The target in test [12] is Rap guanine nucleotide exchange factor 3 (Homo sapiens) (UniProt O95398). Kind of test: Counterscreen qHTS for antagonist of cAMP-regulated guanine nucleotide exchange factor 3 (EPAC1) (AID 1645888; active = well fitted curve in the direction sought with a large enough effect; an effect the other way counts as inactive or inconclusive;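 also: fluorescence loss as bound BODIPY-GDP is released from Rap1B; % of control where 0% means no effect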). Summed up:
(§1)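 Rap1B-BODIPY-GDP 250 nM + GDP 50 uM; cpds 7-pt, final 9.74 nM–152 uM (activator mode) or from 7.32 nM upwards (inhibitor mode); RT; FI 480/540 nm at 5 and 30 min, then ± cAMP, reread.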
Background: Counterscreens check selectivity or assay interference.

The target is the same in test [13]. The experiment in a line: Counterscreen qHTS for agonist of cAMP-regulated guanine nucleotide exchange factor 3 (EPAC1) (AID 1645889; active = well fitted curve in the direction sought with a large enough effect; an effect the other way counts as inactive or inconclusive; also: % of control where 0% means no effect; nearly all actives have a fitted effect of over 40% in size). Summed up:
as §1

Test [14] in a line: qHTS Assay for Identifying Gametocytocidal Compounds (AID 743244; active = well fitted curve in the direction sought with a large enough effect; an effect the other way counts as inactive or inconclusive;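 also: % is scaled to controls: 0 for no effect and ±100 for the full control effect; actives lower the fluorescent signal which means gametocytes are killed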). Particulars: P. falciparum 3D7 stage III-V gametocytes, alamarBlue, 72 h; max response: stronger effect = lower value. Summed up: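 Stage III–V gametocytes of P. falciparum 3D7 were seeded at 20,000 cells/well onto pre-dispensed compounds. After 72 h, 37 °C, 5% CO2, alamarBlue was added for another 24 h.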
Test [15] concerns the target Cytochrome P450 3A4 (Homo sapiens) (UniProt P08684). Kind of test: Cytochrome P450 family 3 subfamily A member 4 (CYP3A4) small molecule antagonists: luciferase qHTS assay (AID 1645841). Also: nearly all actives have a fitted effect of over 45% in size. Also: potency is read from the fitted curve at half-maximal effect. Summed up: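 Luminescent CYP3A4 activity readout: compounds plus enzyme-substrate mix 10 min at room temperature, reaction started with NADPH regenerating system for 1 h, stopped with detection reagent, read after 20 min. Ketoconazole served as control.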

Test [16] concerns the target Tumor susceptibility gene 101 protein (Homo sapiens) (UniProt Q99816). The experiment in a line: qHTS Assay for Iinhibitors of HIV-1 Budding by Blocking the Interaction of PTAP/TSG101: Hit Validation (AID 651600; active = well fitted curve in the direction sought with a large enough effect; an effect the other way counts as inactive or inconclusive; also: % is scaled to controls: 0 for no effect and ±100 for the full control effect; nearly all actives have a fitted effect of over 70% in size). In a few lines:
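Measuring PTAP–Tsg101 interaction by FP: protein at 10 uM and fluorescent peptide at 50 nM (final), buffer 10 mM HEPES pH 7.5 with 0.15 M NaCl, 3 mM EDTA, 0.1 mM TCEP, 0.01% Tween 20; 20 min incubation, r.t.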

For test [17], the target named is Glutathione peroxidase 1 (Homo sapiens) (UniProt P07203). Kind of test: Primary qHTS Assay for Inhibitors of Recombinant Selenoprotein Glutathione Peroxidase 1 (GPX1) (AID 1845191; active = well fitted curve in the direction sought with a large enough effect; an effect the other way counts as inactive or inconclusive; also: nearly all actives have a fitted effect of over 65% in size). In a few lines:
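10 nM GPX1 + cpd, 30 min RT; start w/ 1 mM GSH, 0.5 mM cumene hydroperoxide, 0.5 mM NADPH, 100 nM GR, 0.01% BSA; buffer 50 mM Tris-HCl pH 7.5, 2 mM EDTA, 150 mM NaCl; Fl 340/450, 0 & 15 min.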

Test [18] in a line: qHTS for Inhibitors of the vitamin D receptor (VDR): Hit Validation using a Texas Red Assay (AID 602201; active = well fitted curve in the direction sought with a large enough effect; an effect the other way counts as inactive or inconclusive; also: potency is read from the fitted curve at half-maximal effect). Particulars: VDR coregulator binding, Texas Red fluorescence polarization; agonist-bound VDR ligand-binding domain. Summed up:
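After a 2-hour room-temperature incubation, polarization of Texas-Red emission was read (Ex 595 nm/Em 615 nm). Final mix contained 7 nM Texas Red, 1.5 uM VDR-LBD and LG19078.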

The mark [19] stands for this setting: measured here: PEO1 parental Z-AUC.

The source of these data is PubChem BioAssay (NCATS).

Records with an inconclusive call do not appear. Activity calls are given as the source filed them. Unless noted, calls follow the shape of the dose curve; as a rule, active = well fitted curve in the direction sought with a large enough effect in the repeat runs; inconclusive = weak or mixed curves; inactive = no such curve, though single readings can be large; an effect the other way counts as inactive or inconclusive.

Chain of Cytochrome P450 2C9 (Homo sapiens) (P11712 whole entry, looked up): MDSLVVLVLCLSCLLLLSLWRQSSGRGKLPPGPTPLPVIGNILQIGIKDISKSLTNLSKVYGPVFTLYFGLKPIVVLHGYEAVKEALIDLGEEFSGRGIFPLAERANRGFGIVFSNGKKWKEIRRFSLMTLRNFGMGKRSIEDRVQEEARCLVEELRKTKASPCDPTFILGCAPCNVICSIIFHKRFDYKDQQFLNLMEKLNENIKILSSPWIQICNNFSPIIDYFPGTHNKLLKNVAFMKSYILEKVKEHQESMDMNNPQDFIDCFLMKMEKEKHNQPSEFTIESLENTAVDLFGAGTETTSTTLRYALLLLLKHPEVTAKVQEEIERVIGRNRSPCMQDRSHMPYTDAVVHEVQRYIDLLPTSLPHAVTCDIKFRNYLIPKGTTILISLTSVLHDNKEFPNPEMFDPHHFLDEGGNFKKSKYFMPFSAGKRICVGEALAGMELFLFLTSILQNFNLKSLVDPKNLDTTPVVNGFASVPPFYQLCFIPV
Chain of Phospholipid hydroperoxide glutathione peroxidase GPX4 (Homo sapiens) (P36969 whole entry, looked up): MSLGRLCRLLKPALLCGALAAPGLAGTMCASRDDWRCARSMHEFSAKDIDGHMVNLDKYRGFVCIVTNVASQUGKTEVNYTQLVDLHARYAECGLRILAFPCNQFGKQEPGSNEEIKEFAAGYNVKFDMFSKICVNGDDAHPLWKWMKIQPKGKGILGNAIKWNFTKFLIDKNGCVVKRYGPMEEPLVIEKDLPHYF
Chain of Cytochrome P450 2D6 (Homo sapiens) (P10635 whole entry, looked up): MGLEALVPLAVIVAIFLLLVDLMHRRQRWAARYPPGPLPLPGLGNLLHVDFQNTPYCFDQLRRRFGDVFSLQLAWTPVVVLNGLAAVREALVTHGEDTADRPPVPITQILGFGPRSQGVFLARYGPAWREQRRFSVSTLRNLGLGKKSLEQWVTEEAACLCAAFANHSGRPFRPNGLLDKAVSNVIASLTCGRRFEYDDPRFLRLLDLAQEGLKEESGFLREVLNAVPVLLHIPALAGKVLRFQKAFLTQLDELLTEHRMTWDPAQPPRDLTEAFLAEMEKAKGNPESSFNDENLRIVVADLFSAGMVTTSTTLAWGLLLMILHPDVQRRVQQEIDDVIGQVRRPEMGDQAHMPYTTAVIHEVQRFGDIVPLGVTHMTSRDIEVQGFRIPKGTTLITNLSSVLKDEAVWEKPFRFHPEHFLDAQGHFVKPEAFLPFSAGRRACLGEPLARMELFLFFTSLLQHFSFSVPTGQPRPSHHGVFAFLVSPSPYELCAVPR
Chain of Rap guanine nucleotide exchange factor 3 (Homo sapiens) (O95398 whole entry, looked up): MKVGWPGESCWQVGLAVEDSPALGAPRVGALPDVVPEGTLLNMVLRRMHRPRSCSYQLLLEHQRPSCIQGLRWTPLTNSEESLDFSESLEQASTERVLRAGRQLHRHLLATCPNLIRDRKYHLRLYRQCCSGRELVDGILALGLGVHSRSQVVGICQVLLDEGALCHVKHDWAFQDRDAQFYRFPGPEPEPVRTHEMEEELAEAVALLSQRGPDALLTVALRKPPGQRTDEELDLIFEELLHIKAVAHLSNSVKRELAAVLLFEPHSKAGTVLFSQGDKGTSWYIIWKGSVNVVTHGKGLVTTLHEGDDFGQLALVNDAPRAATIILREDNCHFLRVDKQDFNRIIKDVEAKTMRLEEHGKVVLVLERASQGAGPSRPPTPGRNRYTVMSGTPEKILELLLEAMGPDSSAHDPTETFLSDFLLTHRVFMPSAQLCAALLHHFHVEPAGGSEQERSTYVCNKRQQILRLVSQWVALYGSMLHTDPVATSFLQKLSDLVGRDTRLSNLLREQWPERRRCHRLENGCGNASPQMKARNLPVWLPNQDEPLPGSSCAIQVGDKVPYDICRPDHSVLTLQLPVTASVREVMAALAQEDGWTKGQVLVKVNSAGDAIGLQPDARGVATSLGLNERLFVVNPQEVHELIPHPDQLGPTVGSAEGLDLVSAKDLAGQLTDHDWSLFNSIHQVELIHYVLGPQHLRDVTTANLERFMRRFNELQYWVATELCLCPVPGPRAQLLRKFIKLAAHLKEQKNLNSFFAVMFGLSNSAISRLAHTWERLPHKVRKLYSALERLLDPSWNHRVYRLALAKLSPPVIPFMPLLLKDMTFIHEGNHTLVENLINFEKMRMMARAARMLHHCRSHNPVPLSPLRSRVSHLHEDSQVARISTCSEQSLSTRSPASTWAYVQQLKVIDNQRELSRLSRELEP
Chain of Glutathione peroxidase 1 (Homo sapiens) (P07203 whole entry, looked up): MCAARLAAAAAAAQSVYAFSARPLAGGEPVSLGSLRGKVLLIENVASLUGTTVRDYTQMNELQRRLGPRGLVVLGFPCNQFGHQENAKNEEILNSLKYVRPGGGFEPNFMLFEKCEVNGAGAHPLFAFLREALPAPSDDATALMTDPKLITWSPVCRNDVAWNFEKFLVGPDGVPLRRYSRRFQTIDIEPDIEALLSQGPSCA
Chain of Rap guanine nucleotide exchange factor 4 (Homo sapiens) (Q8WZA2 whole entry, looked up): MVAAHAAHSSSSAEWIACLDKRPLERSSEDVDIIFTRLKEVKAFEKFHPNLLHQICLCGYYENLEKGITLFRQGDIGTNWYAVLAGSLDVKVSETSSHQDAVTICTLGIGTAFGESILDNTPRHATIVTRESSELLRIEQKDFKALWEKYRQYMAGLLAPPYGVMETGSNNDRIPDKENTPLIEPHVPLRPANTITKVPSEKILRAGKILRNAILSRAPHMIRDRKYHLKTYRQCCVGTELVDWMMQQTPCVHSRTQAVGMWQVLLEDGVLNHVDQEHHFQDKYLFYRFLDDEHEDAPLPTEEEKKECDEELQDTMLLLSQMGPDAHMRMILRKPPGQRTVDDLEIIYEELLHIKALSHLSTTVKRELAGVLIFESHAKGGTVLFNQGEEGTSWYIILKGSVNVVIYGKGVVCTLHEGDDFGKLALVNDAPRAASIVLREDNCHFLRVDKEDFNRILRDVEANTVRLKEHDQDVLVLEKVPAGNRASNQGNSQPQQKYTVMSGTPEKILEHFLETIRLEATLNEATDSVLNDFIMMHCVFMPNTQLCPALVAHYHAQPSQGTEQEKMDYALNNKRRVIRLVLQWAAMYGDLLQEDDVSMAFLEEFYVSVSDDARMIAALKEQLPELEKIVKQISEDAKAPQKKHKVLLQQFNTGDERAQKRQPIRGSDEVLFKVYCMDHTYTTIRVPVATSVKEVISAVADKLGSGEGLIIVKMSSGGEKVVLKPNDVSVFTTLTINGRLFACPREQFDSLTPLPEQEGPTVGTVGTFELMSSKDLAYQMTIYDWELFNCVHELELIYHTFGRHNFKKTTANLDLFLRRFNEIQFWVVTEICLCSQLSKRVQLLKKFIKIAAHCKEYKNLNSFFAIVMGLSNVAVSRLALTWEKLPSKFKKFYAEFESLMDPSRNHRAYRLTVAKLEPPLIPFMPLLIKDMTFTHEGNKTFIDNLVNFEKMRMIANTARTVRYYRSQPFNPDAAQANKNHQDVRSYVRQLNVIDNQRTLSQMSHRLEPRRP
Chain of Cytochrome P450 3A4 (Homo sapiens) (P08684 whole entry, looked up): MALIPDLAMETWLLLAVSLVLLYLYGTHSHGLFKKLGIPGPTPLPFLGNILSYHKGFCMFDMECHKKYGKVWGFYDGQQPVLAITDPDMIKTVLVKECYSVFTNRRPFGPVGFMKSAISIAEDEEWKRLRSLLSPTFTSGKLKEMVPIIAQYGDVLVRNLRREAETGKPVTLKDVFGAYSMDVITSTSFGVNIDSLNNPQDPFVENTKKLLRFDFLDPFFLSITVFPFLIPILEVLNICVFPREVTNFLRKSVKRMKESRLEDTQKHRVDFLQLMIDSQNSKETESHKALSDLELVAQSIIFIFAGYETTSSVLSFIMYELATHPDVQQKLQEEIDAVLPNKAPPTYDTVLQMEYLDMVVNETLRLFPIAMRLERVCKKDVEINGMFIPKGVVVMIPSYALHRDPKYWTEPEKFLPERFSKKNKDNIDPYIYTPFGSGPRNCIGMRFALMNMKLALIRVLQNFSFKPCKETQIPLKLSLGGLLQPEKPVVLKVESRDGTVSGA
Chain of Glucocorticoid receptor (Homo sapiens) (P04150 whole entry, looked up): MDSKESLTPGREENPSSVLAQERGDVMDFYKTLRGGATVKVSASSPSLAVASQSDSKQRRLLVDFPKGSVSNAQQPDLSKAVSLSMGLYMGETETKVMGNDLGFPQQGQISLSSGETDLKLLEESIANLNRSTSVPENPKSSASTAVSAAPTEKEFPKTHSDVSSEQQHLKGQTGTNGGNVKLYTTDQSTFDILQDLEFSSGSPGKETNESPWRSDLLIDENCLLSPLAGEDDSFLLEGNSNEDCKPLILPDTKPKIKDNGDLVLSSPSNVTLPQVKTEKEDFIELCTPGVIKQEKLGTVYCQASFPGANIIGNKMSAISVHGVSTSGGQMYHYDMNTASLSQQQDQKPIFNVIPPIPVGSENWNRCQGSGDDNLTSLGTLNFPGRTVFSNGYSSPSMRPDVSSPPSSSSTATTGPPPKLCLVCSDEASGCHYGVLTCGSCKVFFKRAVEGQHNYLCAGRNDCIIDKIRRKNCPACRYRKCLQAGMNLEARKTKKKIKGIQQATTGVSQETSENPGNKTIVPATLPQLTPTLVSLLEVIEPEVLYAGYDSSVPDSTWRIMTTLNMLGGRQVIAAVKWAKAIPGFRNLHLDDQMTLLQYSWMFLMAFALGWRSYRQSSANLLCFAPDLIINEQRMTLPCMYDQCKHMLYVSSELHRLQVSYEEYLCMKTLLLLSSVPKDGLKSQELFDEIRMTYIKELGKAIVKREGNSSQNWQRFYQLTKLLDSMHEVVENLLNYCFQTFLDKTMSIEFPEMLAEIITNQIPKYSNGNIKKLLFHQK
Chain of Tumor susceptibility gene 101 protein (Homo sapiens) (Q99816 whole entry, looked up): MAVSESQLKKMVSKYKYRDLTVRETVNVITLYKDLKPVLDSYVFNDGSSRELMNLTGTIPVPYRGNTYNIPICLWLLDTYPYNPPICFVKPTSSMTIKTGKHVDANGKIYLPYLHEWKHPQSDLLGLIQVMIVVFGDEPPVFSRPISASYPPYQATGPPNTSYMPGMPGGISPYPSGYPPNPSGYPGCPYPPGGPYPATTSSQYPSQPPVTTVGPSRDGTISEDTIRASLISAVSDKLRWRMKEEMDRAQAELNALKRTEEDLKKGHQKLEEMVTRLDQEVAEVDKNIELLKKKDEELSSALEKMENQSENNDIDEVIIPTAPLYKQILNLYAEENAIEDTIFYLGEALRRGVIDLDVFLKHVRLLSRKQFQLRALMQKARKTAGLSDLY

As for `CCOc1cc(C(=O)Nc2ccc(-c3nc4ncccc4o3)cc2C)cc(OCC)c1OCC`, the Potency in [1] was 7.56 µM (active).
Still for that read-out and setting: the value for `CCc1ccc(C2=CC(c3c(F)cccc3Cl)n3c(nc4ccccc43)N2)cc1` (stereo not given) was 5.35 µM (active).
In the case of `C[C@@H]1C[C@H]2[C@@H]3C[C@H](F)C4=CC(=O)C=C[C@]4(C)[C@@]3(F)[C@@H](O)C[C@]2(C)[C@@]1(O)C(=O)COC(=O)C(C)(C)C`, the compound was called inactive in test [2]. Also, the Potency is 0.00124 µM (active) in test [3] and 9.52 µM (active) in [1]. Besides, the Potency entry in test [4], in test [5] and in [6] was “inactive” in each case.
Take `Cc1cc2c(F)c(Oc3ncnn4cc(OC[C@@H](C)OC(=O)[C@H](C)N)c(C)c34)ccc2[nH]1`: the Potency is 10.7 µM (active) in test [5] and 2.39 µM (active) in test [1]. Moreover, the Z-AUC was 1.46 (inactive) in test [7], 0.526 in test [7] (setting [19]) and 0.822 in test [7] (measured here: PEO4 Z-AUC).
For the compound `CC1=C(C(=O)Nc2cccc(-c3ccn[nH]3)c2)C(c2ccccc2Cl)N=C(Nc2nc3ccccc3o2)N1` (stereo not given), in test [1], the Potency is 0.477 µM (active).
As for `COc1ccc(CCNC(=O)Cn2nc(C)c3c(C)n(-c4ccc(C)cc4)nc3c2=O)c(OC)c1`, the Potency in test [5] was 8.49 µM (active); in test [8], 67.5 µM (active). Besides, the Potency entry in test [9], in test [10], in test [12] and in test [13] was “inactive” throughout. For the same compound, in test [11], the outcome was “inactive [at 12.7 µM]”.
As for `COc1cccc(CNC(=O)C2CCCN(c3nn4cc(-c5ccc(C)cc5)nc4s3)C2)c1` (stereo not given), the Potency in [1] is 2.39 µM (active).
Regarding `CC[C@H]1OC(=O)[C@H](C)[C@@H](O[C@H]2C[C@@](C)(OC)[C@@H](O)[C@H](C)O2)[C@H](C)[C@@H](O[C@@H]2O[C@H](C)C[C@H](N(C)C)[C@H]2O)[C@](C)(OC)C[C@@H](C)C(=O)[C@H](C)[C@@H](O)[C@]1(C)O`, the max response in test [14] was -5.34% (inactive). In addition, the Potency result in test [5], in test [1] and in test [6] was “inactive” in each case.
Consider `Oc1ccc(C2(c3ccccc3F)CCC(F)(F)CC2)cc1`, for which the figures for the Potency in test [15] and in test [1] were 12 µM (active) and 2.13 µM (active), respectively.
Consider `COc1ccc(OC)c(/C=C(\C#N)c2nc3ccccc3c(=O)[nH]2)c1`, for which the Potency entry in test [16] and in test [5] was “inactive” each time. Moreover, the Potency in test [1] is 1.51 µM (active).
Regarding `COc1cc(Cl)c(C)cc1NC(=O)CSc1ncc(S(=O)(=O)c2ccc(C(C)(C)C)cc2)c(=O)[nH]1`, the Potency in [1] is 0.425 µM (active).
Same read-out and setting: with `CCOc1ccc2nc(N3CCC(C(=O)Nc4ccccc4CC)CC3)sc2c1` the figure was 6.01 µM (active).
Consider `CN[C@@H]1[C@@H](O)[C@@H](O[C@@H]2[C@@H](O)[C@H](O[C@H]3O[C@H]([C@@H](C)NC)CC[C@H]3N)[C@@H](N)C[C@H]2N)OC[C@]1(C)O`, for which the Potency result in test [5] and in test [17] was “inactive” throughout.
On to `Cc1nc2c3ccccc3nc(NNC(=O)CCC(=O)N3CCN(c4cccc(Cl)c4)CC3)n2n1`, for which the Potency in test [1] was 12 µM (active).
`Cc1nc2c(-c3ccccc3)c(C)[nH]n2c(=O)c1Cc1ccc(Br)cc1`: the Potency result in test [15] is “inactive”.
Take `CCn1c(N)c(C(=O)NC)c(=O)c2ccc(C#C[C@@](C)(O)COC)nc21`: the Potency entry in [5], in test [17] and in test [6] was “inactive” each time. The Z-AUC in test [7] was -0.226 (inactive); in test [7] (setting [19]), -0.662; in [7] (measured here: PEO4 Z-AUC), 0.0317.
Regarding `Cc1ccnc(NC(c2cc(C)ccc2O)c2ccc3cccnc3c2O)c1` (stereo not given), the Potency in [18] is 28.2 µM (active). Further, the Potency result in [5] was “inactive”.
